# Measurements: PubChem BioAssay (EPA / NIEHS)
# Calls of active or inactive are those of the source. Rule for the calls: active = hit-call score of the fitted dose curve at least 0.9, where 1 is the maximum; inactive = score below 0.9.
# How the values were obtained:
# [1] = ATG_GRE_CIS: Attagene CIS-FACTORIAL HepG2 Assay for human Glucocorticoid Response Elements (GRE) (AID 2282947); conditions: HepG2 GRE cis-reporter, Attagene multiplex mRNA; actives raise or lower the signal
# Procedure, shortened: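 Multiplexed cis-reporter mRNA induction, HepG2, 24 h post-dose. RT-PCR, FAM-labelled, HpaI-digested amplicons by CE. Bidirectional fit vs DMSO.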
# [2] = ATG_ISRE_CIS: Attagene CIS-FACTORIAL HepG2 Assay for human Interferon Regulatory Factor 1 (IRF1) binding to an Interferon-Stimulated Response Element (ISRE) (AID 2282948); conditions: HepG2 ISRE cis-reporter (Attagene), mRNA transcription readout; actives raise or lower the signal
# Procedure, shortened: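 Endogenous transcription factor activity read as reporter transcript abundance via RT-PCR and capillary electrophoresis. HepG2 cells transiently transfected, 24 h chemical exposure. Gain or loss fitted against DMSO baseline.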
# [3] = ATG_M_32_CIS: Attagene CIS-FACTORIAL HepG2 Assay for M32 Transcription Factor (Internal Marker) (AID 2282949); conditions: HepG2 Attagene cis-factorial M32 reporter, mRNA; actives raise or lower the signal;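 note: background control marker of the multiplexed CIS panel rather than a real target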
# Procedure, shortened: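 Using DMSO as baseline, bidirectional curve fits were applied to reporter mRNA signals. These came from transiently transfected HepG2 cells exposed for 24 h, with RNA analysed by RT-PCR, FAM primer extension, HpaI digestion and CE.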
# [4] = ATG_M_06_CIS: Attagene CIS-FACTORIAL HepG2 Assay for M06 Transcription Factor (Internal Marker) (AID 2282950); conditions: HepG2 Attagene CIS-FACTORIAL M06 internal marker reporter; actives raise or lower the signal
# Procedure, shortened: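 Steps: transfect HepG2 with multiplexed cis-element reporter constructs; dose chemical 24 h; extract RNA with DNase treatment; reverse-transcribe, PCR-amplify, 6-FAM label, HpaI digest; separate fragments by capillary electrophoresis. Activity fitted both directions versus DMSO.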
# [5] = target: Hypoxia-inducible factor 1-alpha (Homo sapiens) (UniProt Q16665); assay: ATG_HIF1a_CIS: Attagene CIS-FACTORIAL HepG2 Assay for human Hypoxia Inducible Factor 1 (HIF1A) (AID 2282951); conditions: HepG2 Attagene cis-factorial HIF1a reporter transcription; actives raise or lower the signal
# Hypoxia-inducible factor 1-alpha (Homo sapiens), sequence (Q16665 whole entry, looked up): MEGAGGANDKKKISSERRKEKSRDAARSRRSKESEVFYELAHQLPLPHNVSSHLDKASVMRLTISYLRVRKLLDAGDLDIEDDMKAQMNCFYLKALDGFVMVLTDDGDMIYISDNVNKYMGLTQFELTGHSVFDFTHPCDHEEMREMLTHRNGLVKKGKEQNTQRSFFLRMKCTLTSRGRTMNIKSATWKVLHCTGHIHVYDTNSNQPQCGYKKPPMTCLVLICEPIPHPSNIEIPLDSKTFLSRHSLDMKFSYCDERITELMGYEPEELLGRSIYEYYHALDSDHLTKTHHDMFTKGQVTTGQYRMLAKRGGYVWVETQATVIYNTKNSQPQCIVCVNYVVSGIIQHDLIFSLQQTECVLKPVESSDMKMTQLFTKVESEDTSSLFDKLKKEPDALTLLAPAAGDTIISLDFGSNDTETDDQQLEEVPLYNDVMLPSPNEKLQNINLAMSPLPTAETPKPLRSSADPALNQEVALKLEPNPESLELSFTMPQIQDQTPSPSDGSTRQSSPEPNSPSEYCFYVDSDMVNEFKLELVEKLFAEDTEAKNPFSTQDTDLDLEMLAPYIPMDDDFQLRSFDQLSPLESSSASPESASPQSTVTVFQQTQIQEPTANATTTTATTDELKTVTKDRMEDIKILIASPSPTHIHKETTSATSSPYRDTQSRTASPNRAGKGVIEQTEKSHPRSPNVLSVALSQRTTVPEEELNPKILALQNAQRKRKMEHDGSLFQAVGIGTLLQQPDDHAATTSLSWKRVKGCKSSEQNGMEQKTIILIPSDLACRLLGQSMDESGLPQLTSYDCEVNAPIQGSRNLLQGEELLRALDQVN
# Procedure, shortened: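 HepG2 cells transiently transfected with multiple cis-regulated reporter transcription units measure endogenous transcription factor activity. After 24 h exposure, reporter mRNA is quantified by RT-PCR with 6-FAM labelling, HpaI digestion and capillary electrophoresis. Bidirectional fitting against DMSO.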
# [6] = target: Hepatocyte nuclear factor 6 (Homo sapiens) (UniProt Q9UBC0); assay: ATG_HNF6_CIS: Attagene CIS-FACTORIAL HepG2 Assay for human Hepatocyte Nuclear Factor 6 (HNF6) (AID 2282952); conditions: HepG2 Attagene cis-factorial HNF6 reporter transcription; actives raise or lower the signal
# Hepatocyte nuclear factor 6 (Homo sapiens), sequence (Q9UBC0 whole entry, looked up, the tested form may be a part): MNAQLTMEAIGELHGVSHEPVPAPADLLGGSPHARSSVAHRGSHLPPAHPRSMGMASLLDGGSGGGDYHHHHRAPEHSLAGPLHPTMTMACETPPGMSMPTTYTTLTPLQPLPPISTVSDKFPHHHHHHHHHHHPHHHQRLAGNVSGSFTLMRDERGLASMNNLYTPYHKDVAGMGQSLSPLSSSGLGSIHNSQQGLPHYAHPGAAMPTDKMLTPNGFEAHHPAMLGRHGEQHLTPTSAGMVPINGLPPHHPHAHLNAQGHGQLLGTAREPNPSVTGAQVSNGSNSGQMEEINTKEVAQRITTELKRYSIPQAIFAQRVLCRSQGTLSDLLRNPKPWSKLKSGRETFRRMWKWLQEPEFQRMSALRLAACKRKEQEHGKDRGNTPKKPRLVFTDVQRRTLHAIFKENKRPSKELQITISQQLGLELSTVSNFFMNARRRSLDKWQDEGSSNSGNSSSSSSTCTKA
# Procedure, shortened: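 Twenty-four-hour chemical treatment of reporter-transfected HepG2 cells precedes RNA isolation, DNase-treated reverse transcription and PCR of reporter sequences. Labelled fragments are sized by capillary electrophoresis and fitted bidirectionally versus DMSO.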
# [7] = target: Heat shock factor protein 1 (Homo sapiens) (UniProt Q00613); assay: ATG_HSE_CIS: Attagene CIS-FACTORIAL HepG2 Assay for human Heat Shock Transcription Factor 1 (HSE) (AID 2282953); conditions: HepG2 HSE cis-reporter, Attagene RNA transcription; actives raise or lower the signal
# Heat shock factor protein 1 (Homo sapiens), sequence (Q00613 whole entry, looked up, the tested form may be a part): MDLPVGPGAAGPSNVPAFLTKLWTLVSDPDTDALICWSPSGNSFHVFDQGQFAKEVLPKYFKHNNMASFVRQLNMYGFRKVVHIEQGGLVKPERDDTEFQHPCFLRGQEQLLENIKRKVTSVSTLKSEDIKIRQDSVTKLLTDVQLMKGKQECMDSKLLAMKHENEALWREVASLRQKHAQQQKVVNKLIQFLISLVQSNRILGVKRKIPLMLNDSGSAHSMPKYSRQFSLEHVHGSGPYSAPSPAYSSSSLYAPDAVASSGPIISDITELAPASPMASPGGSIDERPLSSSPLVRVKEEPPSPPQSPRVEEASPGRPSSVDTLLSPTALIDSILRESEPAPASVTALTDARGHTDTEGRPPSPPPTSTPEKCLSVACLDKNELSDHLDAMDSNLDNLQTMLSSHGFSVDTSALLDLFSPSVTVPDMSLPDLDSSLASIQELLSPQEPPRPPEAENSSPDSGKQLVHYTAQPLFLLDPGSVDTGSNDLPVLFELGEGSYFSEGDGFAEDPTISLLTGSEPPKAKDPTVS
# Procedure, shortened: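 Cells were transfected with cis-element-driven reporter constructs, dosed for 24 h, then total RNA was reverse-transcribed and reporter cDNA amplified, FAM-labelled and digested with HpaI. Fragments were resolved by capillary electrophoresis; gain or loss was fitted against DMSO.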
# [8] = ATG_MRE_CIS: Attagene CIS-FACTORIAL HepG2 Assay for human Metal Responsive Element (MRE) (AID 2282954); conditions: HepG2 MRE cis-reporter transcription, Attagene multiplex; actives raise or lower the signal
# Procedure, shortened: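 Multiplexed cis-reporter assay in human HepG2 liver cells, 24 h incubation with test chemical. Reporter transcripts measured by RT-PCR and capillary electrophoresis; values from bidirectional curve fitting versus DMSO.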
# [9] = ATG_PBREM_CIS: Attagene CIS-FACTORIAL HepG2 Assay for human Phenobarbital-responsive Enhancer Module (PBREM) (AID 2282955); conditions: HepG2 PBREM cis-reporter, Attagene multiplexed transcription; actives raise or lower the signal
# Procedure, shortened: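 HepG2 cells transiently transfected with multiple cis-regulated reporter units measure endogenous transcription factor activity; 24 h compound exposure. Reporter mRNA quantified by RT-PCR, fluorescent labelling, HpaI digestion and capillary electrophoresis; bidirectional fit versus DMSO.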
# [10] = target: Paired box protein Pax-6 (Homo sapiens) (UniProt P26367); assay: ATG_Pax6_CIS: Attagene CIS-FACTORIAL HepG2 Assay for human Paired Box 6 (PAX6) (AID 2282956); conditions: HepG2 CIS-FACTORIAL PAX6 reporter transcription, RNA readout; actives raise or lower the signal
# Paired box protein Pax-6 (Homo sapiens), sequence (P26367 whole entry, looked up): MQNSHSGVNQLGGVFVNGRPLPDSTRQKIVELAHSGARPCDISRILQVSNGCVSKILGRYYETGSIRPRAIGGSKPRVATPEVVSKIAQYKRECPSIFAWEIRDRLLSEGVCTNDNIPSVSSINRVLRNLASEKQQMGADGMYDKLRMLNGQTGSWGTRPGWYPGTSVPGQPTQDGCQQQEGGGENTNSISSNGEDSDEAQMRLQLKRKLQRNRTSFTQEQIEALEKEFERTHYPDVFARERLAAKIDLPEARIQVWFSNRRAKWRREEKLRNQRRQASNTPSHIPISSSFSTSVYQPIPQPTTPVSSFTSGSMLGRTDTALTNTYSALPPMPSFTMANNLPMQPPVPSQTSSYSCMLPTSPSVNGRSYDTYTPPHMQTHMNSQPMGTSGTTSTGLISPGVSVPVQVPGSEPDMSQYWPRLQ
# Procedure, shortened: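 Read-out is reporter transcript level, measured by RT-PCR with fluorescent primer extension and capillary electrophoresis after 24 h dosing of transfected HepG2 cells. Activity in either direction fitted relative to DMSO control.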
# [11] = ATG_PXRE_CIS: Attagene CIS-FACTORIAL HepG2 Assay for human Pregnane X Receptor Element (PXRE) (AID 2282957); conditions: HepG2 Attagene CIS-FACTORIAL PXRE reporter, mRNA; actives raise or lower the signal
# Procedure, shortened: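 Bidirectional activity, baselined to DMSO, derived from reporter mRNA fluorescence (RT-PCR plus capillary electrophoresis) in HepG2 cells bearing cis-promoter reporter units, 24 h exposure.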
# [12] = ATG_RORE_CIS: Attagene CIS-FACTORIAL HepG2 Assay for human RAR-related Orphan Receptor Element (RORE) (AID 2282959); conditions: HepG2 Attagene cis-factorial RORE reporter, mRNA; actives raise or lower the signal
# Procedure, shortened: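 HepG2 cells carrying transiently transfected cis-regulated reporter units; RORE-driven reporter mRNA quantified 24 h post-dosing by RT-PCR, 6-FAM primer extension, HpaI digestion and capillary electrophoresis. Bidirectional fit versus DMSO.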
# [13] = ATG_Sox_CIS: Attagene CIS-FACTORIAL HepG2 Assay for human SRY-box transcription factor (SOX) (AID 2282960); conditions: HepG2 Attagene cis-factorial SOX reporter, mRNA; actives raise or lower the signal
# Procedure, shortened: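 HepG2 cells transiently transfected with multiple cis-regulated reporter units, then dosed for 24 h. Reporter mRNA quantified by RT-PCR, fluorescent labelling, HpaI digestion and capillary electrophoresis; bidirectional fit versus DMSO.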
# [14] = target: Transcription factor Sp1 (Homo sapiens) (UniProt P08047); assay: ATG_Sp1_CIS: Attagene CIS-FACTORIAL HepG2 Assay for human Specificity Protein 1 (Sp1) (AID 2282961); conditions: HepG2 Sp1 cis-reporter transcription, actives raise or lower the signal
# Transcription factor Sp1 (Homo sapiens), sequence (P08047 whole entry, looked up): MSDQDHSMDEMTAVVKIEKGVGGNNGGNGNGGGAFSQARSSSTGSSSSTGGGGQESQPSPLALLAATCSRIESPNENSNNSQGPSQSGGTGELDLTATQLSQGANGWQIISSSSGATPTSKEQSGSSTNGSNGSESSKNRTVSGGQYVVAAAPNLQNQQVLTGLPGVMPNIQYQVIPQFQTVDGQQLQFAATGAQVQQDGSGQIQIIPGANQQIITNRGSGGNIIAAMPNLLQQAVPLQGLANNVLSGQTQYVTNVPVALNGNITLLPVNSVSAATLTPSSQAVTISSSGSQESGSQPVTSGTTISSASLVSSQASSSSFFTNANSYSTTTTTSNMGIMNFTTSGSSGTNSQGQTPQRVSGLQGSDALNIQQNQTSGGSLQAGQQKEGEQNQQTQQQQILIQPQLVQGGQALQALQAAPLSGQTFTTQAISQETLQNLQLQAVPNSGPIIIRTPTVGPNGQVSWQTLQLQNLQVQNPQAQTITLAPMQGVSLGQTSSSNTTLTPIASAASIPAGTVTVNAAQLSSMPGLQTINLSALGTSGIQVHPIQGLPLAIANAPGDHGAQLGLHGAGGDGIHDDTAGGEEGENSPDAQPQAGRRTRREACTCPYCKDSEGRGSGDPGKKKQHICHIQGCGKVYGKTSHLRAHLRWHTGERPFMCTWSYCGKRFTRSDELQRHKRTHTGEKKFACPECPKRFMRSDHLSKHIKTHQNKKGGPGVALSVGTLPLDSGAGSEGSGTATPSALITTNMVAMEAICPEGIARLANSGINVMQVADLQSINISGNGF
# Procedure, shortened: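 HepG2 cells transiently transfected with multiplexed cis-regulated reporter constructs, chemical exposure 24 h. Reporter mRNA quantified by RT-PCR with capillary electrophoresis; bidirectional fit relative to DMSO.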
# [15] = ATG_SREBP_CIS: Attagene CIS-FACTORIAL HepG2 Assay for human Sterol Regulatory Element Binding (SREBP) (AID 2282962); conditions: HepG2 Attagene cis-factorial SREBP reporter, mRNA; actives raise or lower the signal
# Procedure, shortened: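 Endogenous SREBP activity read as cis-element-driven reporter transcript in transiently transfected HepG2, 24 h post-dosing; quantified via RT-PCR plus capillary electrophoresis of fluorescent fragments. Gain or loss of signal fitted relative to DMSO baseline.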
# [16] = target: Signal transducer and activator of transcription 3 (Homo sapiens) (UniProt P40763); assay: ATG_STAT3_CIS: Attagene CIS-FACTORIAL HepG2 Assay for human Signal Transducer and Activator of Transcription 3 (STAT3) (AID 2282963); conditions: HepG2, Attagene cis-factorial STAT3 reporter transcription; actives raise or lower the signal
# Signal transducer and activator of transcription 3 (Homo sapiens), sequence (P40763 whole entry, looked up): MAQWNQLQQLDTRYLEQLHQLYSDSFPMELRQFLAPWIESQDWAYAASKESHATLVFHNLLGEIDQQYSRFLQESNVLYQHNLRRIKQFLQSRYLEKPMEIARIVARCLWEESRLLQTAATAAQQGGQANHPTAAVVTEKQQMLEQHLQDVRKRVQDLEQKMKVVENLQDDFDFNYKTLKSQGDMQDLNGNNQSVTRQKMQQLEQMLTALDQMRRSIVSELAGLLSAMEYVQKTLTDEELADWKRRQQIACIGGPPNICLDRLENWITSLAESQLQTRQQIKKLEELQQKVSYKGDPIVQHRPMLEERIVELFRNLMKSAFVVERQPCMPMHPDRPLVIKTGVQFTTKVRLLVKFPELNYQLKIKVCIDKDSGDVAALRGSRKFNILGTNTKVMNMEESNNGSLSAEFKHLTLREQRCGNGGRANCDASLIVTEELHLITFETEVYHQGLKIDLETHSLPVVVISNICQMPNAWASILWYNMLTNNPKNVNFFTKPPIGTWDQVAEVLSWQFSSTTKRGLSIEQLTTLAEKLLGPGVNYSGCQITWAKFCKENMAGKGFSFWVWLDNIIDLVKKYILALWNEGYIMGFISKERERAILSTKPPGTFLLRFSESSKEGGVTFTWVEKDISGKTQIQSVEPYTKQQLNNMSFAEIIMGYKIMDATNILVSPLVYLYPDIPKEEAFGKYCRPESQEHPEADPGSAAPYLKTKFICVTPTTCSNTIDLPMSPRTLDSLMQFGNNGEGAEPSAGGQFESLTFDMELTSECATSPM
# Procedure, shortened: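 Cis-factorial format: endogenous transcription factors in HepG2 drive transfected reporter units. After 24 h treatment, reporter RNA was reverse-transcribed, amplified, FAM-labelled and HpaI-digested before CE analysis; activity scored in both directions against DMSO.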
# [17] = ATG_TA_CIS: Attagene CIS-FACTORIAL HepG2 Assay for human TA Basal Promoter (AID 2282964); conditions: HepG2 Attagene CIS-factorial TA basal promoter reporter; actives raise or lower the signal
# Procedure, shortened: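 Steps: transfect HepG2 with MRTUs; dose 24 h; isolate RNA, DNase-treat, reverse-transcribe; PCR and FAM-label reporter cDNA; digest with HpaI 2h at 37 C; run capillary electrophoresis. Activity fitted both directions against DMSO.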
# [18] = ATG_TCF_b_cat_CIS: Attagene CIS-FACTORIAL HepG2 Assay for human T-Cell-Factor with beta-catenin (TCF/b-cat) (AID 2282965); conditions: HepG2 TCF/beta-catenin cis-reporter transcription, actives raise or lower the signal
# Procedure, shortened: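 Measured: reporter mRNA in HepG2 transiently transfected with cis-promoter reporter units, 24 h after chemical addition. Fitting was bidirectional, DMSO as negative control.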
# [19] = ATG_TAL_CIS: Attagene CIS-FACTORIAL HepG2 Assay for human TAL Basal Promoter (AID 2282966); conditions: HepG2 Attagene cis-factorial TAL promoter reporter; actives raise or lower the signal;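 note: background control endpoint measuring basal TAL promoter reporter mRNA not a specific factor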
# Procedure, shortened: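 Human hepatoma HepG2 cells, transfected with promoter-regulated reporter units, were treated 24 h. Reporter transcript levels, measured through RT-PCR and capillary electrophoresis, were fitted for gain or loss relative to DMSO.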
# [20] = ATG_PPRE_CIS: Attagene CIS-FACTORIAL HepG2 Assay for human Peroxisome Proliferator-activated Response Element (PPRE) (AID 2282958); conditions: HepG2 PPRE cis-element reporter, Attagene transcription factor profiling; actives raise or lower the signal
# Procedure, shortened: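 HepG2 cells are transiently transfected with multiplexed cis-promoter reporter units to report endogenous PPAR activity. After 24 h dosing, reporter mRNA is read by RT-PCR and capillary electrophoresis. Fitting is bidirectional against DMSO.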
structure (smiles),measurement,setting,value
CC(C)N(C(=O)SCC(Cl)=C(Cl)Cl)C(C)C,outcome,[1],inactive
same,outcome,[2],inactive
same,outcome,[3],inactive
same,outcome,[4],inactive
same,outcome,[5],inactive
same,outcome,[6],inactive
same,outcome,[7],inactive
same,AC50,[8],29.1 µM (active)
same,outcome,[9],inactive
same,outcome,[10],inactive
same,AC50,[11],3.05 µM (active)
same,outcome,[12],inactive
same,outcome,[13],inactive
same,outcome,[14],inactive
same,AC50,[15],29.1 µM (active)
same,outcome,[16],inactive
same,outcome,[17],inactive
same,outcome,[18],inactive
same,outcome,[19],inactive
N#CSCSC#N,outcome,[1],inactive
same,outcome,[2],inactive
same,outcome,[3],inactive
same,outcome,[4],inactive
same,outcome,[5],inactive
same,outcome,[6],inactive
same,outcome,[7],inactive
same,outcome,[8],inactive
same,outcome,[9],inactive
same,outcome,[10],inactive
same,AC50,[11],1.26 µM (active)
same,outcome,[20],inactive
same,outcome,[12],inactive
same,outcome,[13],inactive
same,outcome,[14],inactive
same,outcome,[15],inactive
same,outcome,[16],inactive
same,outcome,[17],inactive
same,outcome,[18],inactive
same,outcome,[19],inactive
CCC(CC)Nc1c([N+](=O)[O-])cc(C)c(C)c1[N+](=O)[O-],outcome,[1],inactive
same,AC50,[2],50 µM (active)
same,outcome,[3],inactive
same,outcome,[4],inactive
same,outcome,[5],inactive
same,outcome,[7],inactive
same,AC50,[8],28.9 µM (active)
same,outcome,[9],inactive
same,outcome,[10],inactive
same,AC50,[11],5.39 µM (active)
same,outcome,[20],inactive
same,outcome,[12],inactive
same,outcome,[13],inactive
same,outcome,[14],inactive
same,outcome,[15],inactive
same,outcome,[16],inactive
same,outcome,[17],inactive
same,outcome,[18],inactive
same,outcome,[19],inactive
CSC1=N[C@@](C)(c2ccccc2)C(=O)N1Nc1ccccc1,outcome,[1],inactive
same,outcome,[2],inactive
same,outcome,[3],inactive
same,outcome,[4],inactive
same,outcome,[5],inactive
same,outcome,[7],inactive
same,AC50,[8],50 µM (active)
same,AC50,[9],21.7 µM (active)
same,outcome,[10],inactive
same,AC50,[11],7.44 µM (active)
same,AC50,[20],19.2 µM (active)
same,outcome,[12],inactive
same,outcome,[13],inactive
same,outcome,[14],inactive
same,outcome,[15],inactive
same,outcome,[16],inactive
same,outcome,[17],inactive
same,outcome,[18],inactive
same,outcome,[19],inactive
COP(=O)(OC)OC(Br)C(Cl)(Cl)Br (stereo not given),outcome,[1],inactive
same,outcome,[2],inactive
same,outcome,[3],inactive
same,outcome,[4],inactive
same,outcome,[5],inactive
same,outcome,[7],inactive
same,outcome,[8],inactive
same,outcome,[9],inactive
same,outcome,[10],inactive
same,outcome,[11],inactive
same,outcome,[20],inactive
same,outcome,[12],inactive
same,outcome,[13],inactive
same,outcome,[14],inactive
same,outcome,[15],inactive
same,outcome,[16],inactive
same,outcome,[17],inactive
same,outcome,[18],inactive
same,outcome,[19],inactive
CCCOc1nn(C(=O)NS(=O)(=O)c2ccccc2C(=O)OC)c(=O)n1C,outcome,[1],inactive
same,outcome,[2],inactive
same,outcome,[3],inactive
same,outcome,[4],inactive
same,outcome,[5],inactive
same,outcome,[6],inactive
same,outcome,[7],inactive
same,outcome,[8],inactive
same,outcome,[9],inactive
same,outcome,[10],inactive
same,AC50,[11],50 µM (active)
same,outcome,[20],inactive
same,outcome,[12],inactive
same,outcome,[13],inactive
same,outcome,[14],inactive
same,outcome,[15],inactive
same,outcome,[16],inactive
same,outcome,[17],inactive
same,outcome,[18],inactive
same,outcome,[19],inactive
COc1ccc(C(=CC(=O)N2CCOCC2)c2ccc(Cl)cc2)cc1OC,outcome,[1],inactive
same,outcome,[2],inactive
same,outcome,[3],inactive
same,outcome,[4],inactive
same,AC50,[5],25.5 µM (active)
same,outcome,[7],inactive
same,AC50,[8],30.7 µM (active)
same,AC50,[9],24.9 µM (active)
same,outcome,[10],inactive
same,AC50,[11],5.15 µM (active)
same,AC50,[20],21.8 µM (active)
same,AC50,[12],5.72 µM (active)
same,outcome,[13],inactive
same,outcome,[14],inactive
same,outcome,[15],inactive
same,outcome,[16],inactive
same,outcome,[17],inactive
same,outcome,[18],inactive
same,outcome,[19],inactive
